# Experimental data from PubChem BioAssay.
# Calls of active or inactive are those of the source.
# Target: NADPH oxidase 4 (Homo sapiens) (UniProt Q9NPH5)
# Assay: compounds shifting NOX4 Amplex Red fluorescence – cell-based, HEK293-NOX4, tetracycline-induced, NOX inhibitor project, primary screen (AID 1160)
# Details: HEK293-NOX4, Amplex Red H2O2 fluorescence, 45 min; higher = more signal, called active from +8 up or from −8 down
# Chain of NADPH oxidase 4 (Homo sapiens) (Q9NPH5 whole entry, looked up): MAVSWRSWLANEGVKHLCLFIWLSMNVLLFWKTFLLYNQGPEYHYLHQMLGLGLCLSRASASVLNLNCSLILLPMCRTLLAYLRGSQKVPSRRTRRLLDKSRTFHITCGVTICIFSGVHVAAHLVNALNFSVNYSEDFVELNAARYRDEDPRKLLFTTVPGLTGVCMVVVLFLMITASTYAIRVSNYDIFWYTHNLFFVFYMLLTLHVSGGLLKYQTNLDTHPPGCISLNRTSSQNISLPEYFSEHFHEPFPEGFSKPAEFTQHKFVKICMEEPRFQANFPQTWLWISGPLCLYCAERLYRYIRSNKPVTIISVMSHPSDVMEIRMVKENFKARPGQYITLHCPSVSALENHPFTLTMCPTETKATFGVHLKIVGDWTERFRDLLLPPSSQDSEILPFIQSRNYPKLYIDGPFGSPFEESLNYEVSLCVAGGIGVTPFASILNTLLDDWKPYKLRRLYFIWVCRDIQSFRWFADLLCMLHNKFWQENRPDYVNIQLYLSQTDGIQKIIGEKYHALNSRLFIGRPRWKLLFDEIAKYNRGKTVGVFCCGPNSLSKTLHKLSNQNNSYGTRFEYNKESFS
row,SMILES,z-score
1,CC1CC/C=C\[C@H]2OC34C=CCN(Cn5nnc6ccccc65)C(=O)[C@H]3N(C(CO)C(C)C)C(=O)[C@@H]4C2C(=O)O1 (some centres not stated),0.134 (inactive)
2,C=CCOC(=O)[C@H]1[C@@H]2C(=O)O[C@@H](c3ccccc3)[C@@H](c3ccccc3)N2[C@@H](c2ccc(OCCOC(=O)[C@H]3C[C@H]4C(=O)N[C@@H](CC(C)C)C(=O)N4[C@H]3c3ccc(O)cc3)cc2)[C@]12C(=O)Nc1ccc(I)cc12,0.43 (inactive)
3,COCCOC(=O)N1C(=O)[C@@]2(c3cc(C#CC4=CCCCC4)ccc31)[C@H](c1ccc(O)cc1)N1[C@H](c3ccccc3)[C@H](c3ccccc3)OC(=O)[C@H]1[C@@H]2C(N)=O,0.748 (inactive)
4,CN(C)CCCNC(=O)[C@@]1(c2ccc([N+](=O)[O-])cc2)CC(=O)N(C2CCCCC2)[C@@H]1c1ccc(CO)cc1I,-2.52 (inactive)
5,COCCOC(=O)N1C(=O)[C@@]2(c3cc(C#CCCO)ccc31)[C@H](C(=O)N1CCc3cc(OC)c(OC)cc3C1)[C@H]1C(=O)O[C@H](c3ccccc3)[C@H](c3ccccc3)N1[C@@H]2c1ccc(O)cc1,0.706 (inactive)
6,CCCC[C@@H]1C[C@H]1[C@@H](NC(=O)c1ccco1)c1ccc(C(=O)OC)cc1,-1.96 (inactive)
7,CCCCCN1CC=CC23O[C@@H]4/C=C\CCCOC(=O)C4[C@H]2C(=O)N(CCCO)[C@@H]3C1=O (some centres not stated),0.42 (inactive)

# Target: NADPH oxidase 5 (Homo sapiens) (UniProt Q96PH1)
# Assay: compounds shifting NOX5 Amplex Red fluorescence – cell-based, HEK293-NOX5, NOX inhibitor project, primary screen (AID 1161)
# Details: HEK293-NOX5, ionomycin, 45 min, higher = more signal
# Chain of NADPH oxidase 5 (Homo sapiens) (Q96PH1 whole entry, looked up): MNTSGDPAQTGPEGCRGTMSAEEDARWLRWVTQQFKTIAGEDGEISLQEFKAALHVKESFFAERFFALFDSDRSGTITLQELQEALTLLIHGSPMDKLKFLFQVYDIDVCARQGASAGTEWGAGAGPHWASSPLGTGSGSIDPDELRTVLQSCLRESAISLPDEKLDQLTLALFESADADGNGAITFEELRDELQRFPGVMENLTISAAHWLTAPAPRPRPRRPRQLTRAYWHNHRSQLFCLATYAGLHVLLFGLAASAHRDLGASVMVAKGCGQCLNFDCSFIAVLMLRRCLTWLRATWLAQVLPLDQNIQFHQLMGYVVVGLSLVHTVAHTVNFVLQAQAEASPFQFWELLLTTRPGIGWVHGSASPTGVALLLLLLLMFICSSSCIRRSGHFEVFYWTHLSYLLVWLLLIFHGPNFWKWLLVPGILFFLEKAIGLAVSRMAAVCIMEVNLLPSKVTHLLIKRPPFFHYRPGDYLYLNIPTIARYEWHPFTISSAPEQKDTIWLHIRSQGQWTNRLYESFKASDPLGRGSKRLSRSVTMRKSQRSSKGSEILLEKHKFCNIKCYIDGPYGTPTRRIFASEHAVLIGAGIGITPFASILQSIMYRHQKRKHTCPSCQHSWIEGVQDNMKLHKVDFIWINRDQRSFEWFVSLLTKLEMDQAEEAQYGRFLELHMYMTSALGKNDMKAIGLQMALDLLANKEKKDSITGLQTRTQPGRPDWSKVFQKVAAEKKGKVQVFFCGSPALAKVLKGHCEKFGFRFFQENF
row,SMILES,z-score
1,COC(=O)C=C(CC(O)c1cccc(Cl)c1)OC (configuration not stated),0.219
2,COC(=O)[C@@]1(Cc2ccccc2)[C@H]2c3cc(C(=O)N4CCCC4)n(CC4CC4)c3C[C@H]2CN1C(=O)c1ccccc1,-2.49
3,COCCOC(=O)N1C(=O)[C@@]2(c3cc(C#CCCO)ccc31)[C@H](c1ccc(OCCO)cc1)N1[C@H](c3ccccc3)[C@H](c3ccccc3)OC(=O)[C@H]1[C@@H]2C(=O)N1CCN(c2ncccn2)CC1,1.32
4,COC(=O)[C@@]1(Cc2ccc(F)cc2)[C@H]2c3cc(C(=O)N(C)C)n(Cc4ccc(S(C)(=O)=O)cc4)c3C[C@H]2CN1C(=O)c1ccccc1,0.274
5,CCC(CC)C(O)C1C=CC2C(=O)N(C)C(=O)C2N1Nc1ccccc1 (configuration not stated),-3.77
6,C=CCNC(=O)[C@@H]1[C@H]2C(=O)O[C@H](c3ccccc3)[C@H](c3ccccc3)N2[C@H](c2ccc(OCCO)cc2)[C@@]12C(=O)Nc1ccc(C#CCCO)cc12,0.688
7,O=C(NCc1ccc(F)cc1)[C@H]1C[C@H]2C(=O)N[C@@H](Cc3ccccc3)C(=O)N2[C@H]1c1ccc(O)cc1,0.965
8,COC(=O)[C@@]1(Cc2ccc(F)cc2)[C@H]2c3cc(C(=O)N4CCCC4)n(Cc4cc(C)n(C)n4)c3C[C@H]2CN1C(=O)c1ccccc1,-0.196
9,C=CC[C@]1(C(=O)N2CCCCC2)N=C(c2ccc(OCCCO)cc2)O[C@H]1c1ccccc1,-1.71
10,CN1C(=O)C2C=CC(C(O)C3CCCCC3)N(Nc3ccc([N+](=O)[O-])cc3[N+](=O)[O-])C2C1=O (configuration not stated),0.414
11,C=C(C)C1C(=C)CN([C@H](CO)c2ccccc2)C1=O (some centres not stated),-0.846
12,N#Cc1ccc(NN2C(C(O)c3c(F)cccc3Cl)C=CC3C(=O)N(c4ccccc4)C(=O)C32)cc1 (configuration not stated),-2.98
13,[N-]=[N+]=Nc1ccccc1[C@H]1OC(c2ccc(OCCCO)cc2)=N[C@@]1(Cc1ccccc1)C(=O)O,1.75
14,O=C1NCC(=O)N2[C@@H]1C[C@@H](C(=O)O)[C@H]2c1cccc(OCCO)c1,1.62
15,COc1ccc(CCN2C(=O)[C@@]3(Cc4ccccc42)c2ccccc2C(=O)N(Cc2ccccc2C(F)(F)F)[C@H]3c2ccc(CO)cc2)cc1,-2.04
16,CN(C)C(=O)[C@]1(Cc2ccccc2CN=[N+]=[N-])N=C(c2ccc(OCCCO)cc2)O[C@@H]1c1ccccc1CN=[N+]=[N-],-1.78
17,CC(C)C[C@@H]1NC(=O)[C@H]2C[C@@H](C(=O)NCCCCCCN)[C@@H](c3ccc(O)cc3)N2C1=O,0.315
18,C=C(CCCC)/C(=C/C[C@@H](OC(C)=O)c1ccccc1OCCO)c1cnc2ccccc2c1,-1.79

row,SMILES,z-score
1,COC(=O)[C@@]1(Cc2ccccc2)[C@H]2c3cc(C(=O)N4CCCC4)n(Cc4cccc5ccccc45)c3C[C@H]2CN1C(=O)c1ccccc1,1.05
2,[N-]=[N+]=NCc1ccccc1[C@@H]1OC(c2ccc(OCCCO)cc2)=N[C@]1(CCS(=O)(=O)c1ccccc1)C(=O)NCc1ccccc1,-0.898
3,O=C1C[C@]2(c3ccc([N+](=O)[O-])cc3)C(=O)N(CCN3CCOCC3)c3cc(CO)ccc3[C@H]2N1C1CCCCC1,1.18
4,O=C1O[C@@H](c2ccccc2)[C@@H](c2ccccc2)N2[C@@H](c3ccc(OCCO)cc3)[C@]3(C(=O)Nc4ccccc43)[C@@H](C(=O)NC[C@H](O)c3ccccc3)[C@H]12,0.81
5,Cc1ccc(C(C)CC(O)C2C=CC3C(=O)N(c4ccccc4)C(=O)C3N2Nc2ccc([N+](=O)[O-])cc2)o1 (configuration not stated),-1.27
6,CC(C)C[C@@H]1NC(=O)[C@@H]2C[C@H](C(=O)NCCCCCN)[C@H](c3cccc(OCCO)c3)N2C1=O,1.43
7,C=C(CCCC)C(=O)CC[C@@H](OC(=O)c1cccnc1)c1ccc(CO)o1,-1.04
8,COc1ccc(C(O)C2C=CC3C(=O)N(c4ccccc4)C(=O)C3N2Nc2ccc(C(C)C)cc2)cc1OCc1ccccc1 (configuration not stated),-1.22
9,CC(C)[C@@H](CO)NC(=O)[C@H]1[C@@H](c2ccccc2)N(c2ccccc2)O[C@@H]1C,0.153
10,O=C1c2ccccc2[C@](Cc2ccccc2I)(C(=O)NC2CC2)[C@H](c2ccc(CO)cc2)N1C1CCCCC1,2.45
11,CC1CC/C=C\[C@H]2OC34C=CCN(Cn5nnc6ccccc65)C(=O)[C@H]3N(C(CO)C(C)C)C(=O)[C@@H]4C2C(=O)O1 (some centres not stated),2.22
12,C=CCOC(=O)[C@H]1[C@@H]2C(=O)O[C@@H](c3ccccc3)[C@@H](c3ccccc3)N2[C@@H](c2ccc(OCCOC(=O)[C@H]3C[C@H]4C(=O)N[C@@H](CC(C)C)C(=O)N4[C@H]3c3ccc(O)cc3)cc2)[C@]12C(=O)Nc1ccc(I)cc12,0.982
13,COCCOC(=O)N1C(=O)[C@@]2(c3cc(C#CC4=CCCCC4)ccc31)[C@H](c1ccc(O)cc1)N1[C@H](c3ccccc3)[C@H](c3ccccc3)OC(=O)[C@H]1[C@@H]2C(N)=O,1.03
14,CN(C)CCCNC(=O)[C@@]1(c2ccc([N+](=O)[O-])cc2)CC(=O)N(C2CCCCC2)[C@@H]1c1ccc(CO)cc1I,0.205
15,COCCOC(=O)N1C(=O)[C@@]2(c3cc(C#CCCO)ccc31)[C@H](C(=O)N1CCc3cc(OC)c(OC)cc3C1)[C@H]1C(=O)O[C@H](c3ccccc3)[C@H](c3ccccc3)N1[C@@H]2c1ccc(O)cc1,1.29
16,CCCC[C@@H]1C[C@H]1[C@@H](NC(=O)c1ccco1)c1ccc(C(=O)OC)cc1,1.82
17,CCCCCN1CC=CC23O[C@@H]4/C=C\CCCOC(=O)C4[C@H]2C(=O)N(CCCO)[C@@H]3C1=O (some centres not stated),2.13
